# Assays:
# Assay in all cases: DAPPL (digital affinity profiling via proximity ligation, sequencing); 10 mM Tris-HCl pH 7.5, 50 mM NaCl, 1 mM DTT, 4% glycerol, room temperature, 30 min; GST-TFs on glutathione beads, 16-mer random dsDNA library, 0.1% formaldehyde crosslink after washing; high values mean tight binding
# FLI1 = target: T1, FLI1 (Homo sapiens, UniProt Q01543 1-452); settings: protein: recombinant; tags: N-terminal GST; dsDNA, one strand shown
# T1 sequence: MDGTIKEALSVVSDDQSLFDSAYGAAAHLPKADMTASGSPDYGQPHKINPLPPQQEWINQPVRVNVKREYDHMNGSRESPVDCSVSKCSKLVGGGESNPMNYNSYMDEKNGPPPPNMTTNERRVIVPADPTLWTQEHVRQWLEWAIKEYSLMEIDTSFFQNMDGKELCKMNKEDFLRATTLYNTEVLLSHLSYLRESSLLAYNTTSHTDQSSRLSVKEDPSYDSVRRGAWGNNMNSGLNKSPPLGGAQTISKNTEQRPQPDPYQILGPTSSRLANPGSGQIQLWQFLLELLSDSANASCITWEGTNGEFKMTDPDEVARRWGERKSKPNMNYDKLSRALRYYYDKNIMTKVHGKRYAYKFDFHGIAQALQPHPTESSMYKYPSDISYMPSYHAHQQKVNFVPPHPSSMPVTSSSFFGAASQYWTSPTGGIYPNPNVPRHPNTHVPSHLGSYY
# Method in brief: (§1)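 Binding signal is defined as a hexamer's read frequency for one factor over its frequency for the tag-only sample. To obtain reads, GST-fused human transcription factors were expressed in yeast, captured on glutathione beads, barcoded with DNA and pooled with that sample. Pools met 200 nmole of a 16-mer random double-stranded DNA library in Tris/NaCl/DTT/glycerol buffer for 30 min at room temperature before washing, 0.1% formaldehyde crosslinking, proximity ligation (BsaI/T4 ligase, 1 h, 37 °C), PCR and Illumina NextSeq500 sequencing.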
# ELK1 = target: T2, ELK1 (Homo sapiens, UniProt P19419 1-428); settings: protein: recombinant; tags: N-terminal GST; dsDNA, one strand shown
# T2 sequence: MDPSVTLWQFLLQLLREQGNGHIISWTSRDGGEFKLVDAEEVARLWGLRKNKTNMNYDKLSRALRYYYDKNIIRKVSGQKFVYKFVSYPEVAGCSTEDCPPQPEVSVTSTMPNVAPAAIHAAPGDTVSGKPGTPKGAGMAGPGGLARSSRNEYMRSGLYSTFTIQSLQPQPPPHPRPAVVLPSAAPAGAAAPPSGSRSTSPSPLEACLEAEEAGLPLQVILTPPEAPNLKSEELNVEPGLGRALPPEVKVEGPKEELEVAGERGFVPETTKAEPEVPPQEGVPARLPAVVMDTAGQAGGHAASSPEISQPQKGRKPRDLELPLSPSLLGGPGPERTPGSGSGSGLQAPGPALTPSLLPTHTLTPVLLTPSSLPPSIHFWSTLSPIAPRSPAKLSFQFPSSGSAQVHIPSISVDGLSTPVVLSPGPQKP
# Method in brief: as §1
# GABPA = target: T3, GABPA (Homo sapiens, UniProt Q06546 1-454); settings: protein: recombinant; tags: N-terminal GST; dsDNA, one strand shown
# T3 sequence: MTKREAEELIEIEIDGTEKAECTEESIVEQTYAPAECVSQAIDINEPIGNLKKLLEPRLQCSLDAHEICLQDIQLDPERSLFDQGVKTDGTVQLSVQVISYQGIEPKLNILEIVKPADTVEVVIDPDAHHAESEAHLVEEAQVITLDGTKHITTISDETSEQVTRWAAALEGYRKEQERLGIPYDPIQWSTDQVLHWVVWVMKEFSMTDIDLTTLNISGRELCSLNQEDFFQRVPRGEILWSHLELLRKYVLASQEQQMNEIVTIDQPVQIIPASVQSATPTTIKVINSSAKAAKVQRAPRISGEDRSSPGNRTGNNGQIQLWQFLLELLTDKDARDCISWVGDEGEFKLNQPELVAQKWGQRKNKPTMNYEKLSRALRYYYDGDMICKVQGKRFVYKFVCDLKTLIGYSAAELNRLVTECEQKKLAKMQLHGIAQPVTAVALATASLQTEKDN
# Method in brief: as §1
# ERG = target: T4, ERG (Homo sapiens, UniProt P11308 1-479); settings: protein: recombinant; tags: N-terminal GST; dsDNA, one strand shown
# T4 sequence: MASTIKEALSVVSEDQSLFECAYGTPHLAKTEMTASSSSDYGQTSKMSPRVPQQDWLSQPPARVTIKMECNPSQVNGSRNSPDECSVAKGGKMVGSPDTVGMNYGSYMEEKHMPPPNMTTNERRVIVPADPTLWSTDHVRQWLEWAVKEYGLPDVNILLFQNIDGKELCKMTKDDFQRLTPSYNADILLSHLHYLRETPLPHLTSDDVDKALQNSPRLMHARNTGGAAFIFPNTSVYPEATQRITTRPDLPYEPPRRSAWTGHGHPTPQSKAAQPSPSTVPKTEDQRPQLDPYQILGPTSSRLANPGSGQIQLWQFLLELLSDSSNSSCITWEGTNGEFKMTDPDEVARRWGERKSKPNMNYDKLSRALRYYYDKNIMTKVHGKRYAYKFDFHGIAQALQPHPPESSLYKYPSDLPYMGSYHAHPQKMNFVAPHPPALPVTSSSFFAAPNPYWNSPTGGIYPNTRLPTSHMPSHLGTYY
# Method in brief: as §1
# ELF1 = ELF1 (Homo sapiens, UniProt P32519 1-619); settings: protein: recombinant; tags: N-terminal GST; dsDNA, one strand shown
# Chain of ELF1 (P32519 whole entry): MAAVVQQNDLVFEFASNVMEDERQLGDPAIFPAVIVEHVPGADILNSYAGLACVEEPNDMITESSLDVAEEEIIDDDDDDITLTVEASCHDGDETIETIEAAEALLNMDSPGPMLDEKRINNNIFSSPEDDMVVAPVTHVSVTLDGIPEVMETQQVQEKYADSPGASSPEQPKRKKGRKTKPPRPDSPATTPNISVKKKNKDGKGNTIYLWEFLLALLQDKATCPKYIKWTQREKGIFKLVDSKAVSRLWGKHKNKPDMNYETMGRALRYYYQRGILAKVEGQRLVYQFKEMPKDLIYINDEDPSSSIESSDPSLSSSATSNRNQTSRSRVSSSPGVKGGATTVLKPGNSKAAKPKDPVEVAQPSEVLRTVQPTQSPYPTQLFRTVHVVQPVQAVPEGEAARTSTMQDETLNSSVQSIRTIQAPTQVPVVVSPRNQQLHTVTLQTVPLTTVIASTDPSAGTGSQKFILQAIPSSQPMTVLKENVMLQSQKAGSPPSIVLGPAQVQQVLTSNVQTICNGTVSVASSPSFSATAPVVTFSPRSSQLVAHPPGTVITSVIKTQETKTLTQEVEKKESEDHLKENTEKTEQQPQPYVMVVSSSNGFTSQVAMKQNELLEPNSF
# Method in brief: as §1
# EHF = target: T5, EHF (Homo sapiens, UniProt Q9NZC4 1-300); settings: protein: recombinant; tags: N-terminal GST; dsDNA, one strand shown
# T5 sequence: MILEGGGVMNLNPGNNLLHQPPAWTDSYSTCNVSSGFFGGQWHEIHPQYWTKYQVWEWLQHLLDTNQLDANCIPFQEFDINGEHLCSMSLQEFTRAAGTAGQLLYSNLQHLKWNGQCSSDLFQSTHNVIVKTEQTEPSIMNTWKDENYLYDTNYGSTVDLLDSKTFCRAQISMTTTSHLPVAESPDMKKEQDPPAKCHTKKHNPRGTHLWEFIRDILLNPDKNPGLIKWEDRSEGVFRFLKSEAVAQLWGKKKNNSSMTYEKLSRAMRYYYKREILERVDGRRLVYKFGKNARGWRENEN
# Method in brief: as §1
# SPI1 = SPI1 (Homo sapiens, UniProt P17947 1-270); settings: protein: recombinant; tags: N-terminal GST; dsDNA, one strand shown
# Method in brief: as §1
# SPIB = SPIB (Homo sapiens, UniProt Q01892 1-262); settings: protein: recombinant; tags: N-terminal GST; dsDNA, one strand shown
# Chain of SPIB (Q01892 whole entry): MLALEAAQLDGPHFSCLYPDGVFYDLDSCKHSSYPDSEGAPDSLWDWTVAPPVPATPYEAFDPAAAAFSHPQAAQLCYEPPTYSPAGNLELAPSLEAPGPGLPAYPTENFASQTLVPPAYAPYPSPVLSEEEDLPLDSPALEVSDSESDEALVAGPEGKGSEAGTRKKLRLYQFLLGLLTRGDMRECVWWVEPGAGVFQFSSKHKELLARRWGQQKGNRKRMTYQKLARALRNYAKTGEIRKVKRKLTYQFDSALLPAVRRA
# Method in brief: as §1
# ELK3 = target: T6, ELK3 (Homo sapiens, UniProt P41970 1-407); settings: protein: recombinant; tags: N-terminal GST; dsDNA, one strand shown
# T6 sequence: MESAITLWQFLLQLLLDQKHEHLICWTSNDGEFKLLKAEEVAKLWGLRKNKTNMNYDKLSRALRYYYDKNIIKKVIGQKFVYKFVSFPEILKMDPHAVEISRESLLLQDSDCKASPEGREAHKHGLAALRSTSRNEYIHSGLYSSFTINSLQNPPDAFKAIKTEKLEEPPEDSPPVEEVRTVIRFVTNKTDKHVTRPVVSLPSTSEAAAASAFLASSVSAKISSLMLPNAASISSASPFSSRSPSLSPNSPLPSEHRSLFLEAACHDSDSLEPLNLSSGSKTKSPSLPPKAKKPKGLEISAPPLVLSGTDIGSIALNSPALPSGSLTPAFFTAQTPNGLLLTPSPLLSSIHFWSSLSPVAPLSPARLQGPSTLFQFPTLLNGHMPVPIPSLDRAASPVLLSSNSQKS
# Method in brief: as §1
# FEV = target: T7, FEV (Homo sapiens, UniProt Q99581 1-238); settings: protein: recombinant; tags: N-terminal GST; dsDNA, one strand shown
# T7 sequence: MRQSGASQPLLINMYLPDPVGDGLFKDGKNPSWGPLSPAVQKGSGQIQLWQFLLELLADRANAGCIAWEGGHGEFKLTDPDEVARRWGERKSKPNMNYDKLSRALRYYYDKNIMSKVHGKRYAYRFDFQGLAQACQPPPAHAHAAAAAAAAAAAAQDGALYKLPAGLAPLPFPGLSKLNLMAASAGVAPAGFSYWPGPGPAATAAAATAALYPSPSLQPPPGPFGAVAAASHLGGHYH
# Method in brief: as §1
# ETV5 = ETV5 (Homo sapiens, UniProt P41161 1-510); settings: protein: recombinant; tags: N-terminal GST; dsDNA, one strand shown
# Chain of ETV5 (P41161 whole entry): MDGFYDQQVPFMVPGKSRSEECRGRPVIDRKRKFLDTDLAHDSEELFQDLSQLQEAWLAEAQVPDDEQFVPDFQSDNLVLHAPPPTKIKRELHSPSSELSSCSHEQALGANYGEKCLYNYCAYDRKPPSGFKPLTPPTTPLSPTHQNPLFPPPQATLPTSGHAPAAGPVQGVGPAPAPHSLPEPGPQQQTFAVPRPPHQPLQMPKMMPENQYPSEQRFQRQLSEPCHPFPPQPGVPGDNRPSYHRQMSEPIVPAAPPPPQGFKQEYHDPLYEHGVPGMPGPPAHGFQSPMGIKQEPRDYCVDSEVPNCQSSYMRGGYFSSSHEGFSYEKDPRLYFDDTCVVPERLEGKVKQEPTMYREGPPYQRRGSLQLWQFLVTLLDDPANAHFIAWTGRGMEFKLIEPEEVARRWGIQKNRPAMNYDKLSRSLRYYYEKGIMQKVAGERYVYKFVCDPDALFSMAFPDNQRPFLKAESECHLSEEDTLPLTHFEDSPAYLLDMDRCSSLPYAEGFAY
# Method in brief: as §1
# HSF1 = HSF1 (Homo sapiens, UniProt Q00613 1-529); settings: protein: recombinant; tags: N-terminal GST; chain copies: 3; dsDNA, one strand shown
# Chain of HSF1 (Q00613 whole entry): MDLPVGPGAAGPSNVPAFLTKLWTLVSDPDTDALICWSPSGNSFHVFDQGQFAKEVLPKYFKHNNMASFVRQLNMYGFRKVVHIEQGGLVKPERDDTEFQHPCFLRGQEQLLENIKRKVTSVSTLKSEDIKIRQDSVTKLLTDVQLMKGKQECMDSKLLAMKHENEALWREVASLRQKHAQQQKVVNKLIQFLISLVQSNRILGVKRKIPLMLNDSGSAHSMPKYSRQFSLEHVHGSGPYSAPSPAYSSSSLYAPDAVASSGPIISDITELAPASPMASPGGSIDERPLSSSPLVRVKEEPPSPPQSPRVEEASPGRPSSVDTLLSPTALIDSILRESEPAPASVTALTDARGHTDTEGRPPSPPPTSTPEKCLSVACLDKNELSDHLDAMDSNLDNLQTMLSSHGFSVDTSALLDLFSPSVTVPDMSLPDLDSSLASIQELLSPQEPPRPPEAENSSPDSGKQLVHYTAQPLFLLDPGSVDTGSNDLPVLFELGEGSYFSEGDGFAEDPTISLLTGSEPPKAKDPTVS
# Method in brief: as §1
# SPIC = target: T8, SPIC (Homo sapiens, UniProt Q8N5J4 1-248); settings: protein: recombinant; tags: N-terminal GST; dsDNA, one strand shown
# T8 sequence: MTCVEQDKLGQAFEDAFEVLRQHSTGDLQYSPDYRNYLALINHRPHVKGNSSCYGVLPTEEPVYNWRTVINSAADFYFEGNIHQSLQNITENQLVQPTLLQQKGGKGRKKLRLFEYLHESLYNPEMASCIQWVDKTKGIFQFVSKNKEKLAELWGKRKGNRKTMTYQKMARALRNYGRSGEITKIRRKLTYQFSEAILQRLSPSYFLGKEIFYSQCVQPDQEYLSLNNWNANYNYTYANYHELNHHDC
# Method in brief: as §1
# ELF4 = ELF4 (Homo sapiens, UniProt Q99607 1-663); settings: protein: recombinant; tags: N-terminal GST; dsDNA, one strand shown
# Chain of ELF4 (Q99607 whole entry): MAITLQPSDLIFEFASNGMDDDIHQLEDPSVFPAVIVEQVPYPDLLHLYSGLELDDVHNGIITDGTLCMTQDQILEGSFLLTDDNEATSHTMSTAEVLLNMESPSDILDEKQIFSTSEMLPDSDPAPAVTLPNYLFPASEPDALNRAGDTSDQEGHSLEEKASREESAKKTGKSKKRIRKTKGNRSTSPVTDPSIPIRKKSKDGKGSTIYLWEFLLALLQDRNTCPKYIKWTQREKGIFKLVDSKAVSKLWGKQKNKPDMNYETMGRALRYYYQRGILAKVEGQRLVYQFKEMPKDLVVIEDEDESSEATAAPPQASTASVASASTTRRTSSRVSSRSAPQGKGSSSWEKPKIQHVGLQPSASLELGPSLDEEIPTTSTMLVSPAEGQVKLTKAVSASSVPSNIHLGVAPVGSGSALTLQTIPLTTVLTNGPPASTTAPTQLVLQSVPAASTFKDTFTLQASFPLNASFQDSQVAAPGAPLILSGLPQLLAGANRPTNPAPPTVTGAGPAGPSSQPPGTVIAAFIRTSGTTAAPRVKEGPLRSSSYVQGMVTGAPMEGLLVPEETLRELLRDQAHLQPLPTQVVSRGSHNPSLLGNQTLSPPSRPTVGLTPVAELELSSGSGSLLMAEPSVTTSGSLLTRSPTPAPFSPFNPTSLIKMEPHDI
# Method in brief: as §1
# ELK4 = target: T9, ELK4 (Homo sapiens, UniProt P28324-2 1-405); settings: protein: recombinant; tags: N-terminal GST; dsDNA, one strand shown
# T9 sequence: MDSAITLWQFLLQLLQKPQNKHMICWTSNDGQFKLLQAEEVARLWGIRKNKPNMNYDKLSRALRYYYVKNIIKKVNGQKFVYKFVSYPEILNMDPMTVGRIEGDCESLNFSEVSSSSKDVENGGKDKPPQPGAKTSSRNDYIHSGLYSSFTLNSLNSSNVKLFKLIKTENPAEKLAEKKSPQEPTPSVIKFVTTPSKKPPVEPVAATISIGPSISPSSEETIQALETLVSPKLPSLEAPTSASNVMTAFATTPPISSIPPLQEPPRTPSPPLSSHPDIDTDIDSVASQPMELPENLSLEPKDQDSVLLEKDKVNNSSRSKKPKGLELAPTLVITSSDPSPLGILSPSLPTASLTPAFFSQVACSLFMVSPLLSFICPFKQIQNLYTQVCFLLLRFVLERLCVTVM
# Method in brief: as §1
# ETV2 = target: T10, ETV2 (Homo sapiens, UniProt O00321 1-342); settings: protein: recombinant; tags: N-terminal GST; dsDNA, one strand shown
# T10 sequence: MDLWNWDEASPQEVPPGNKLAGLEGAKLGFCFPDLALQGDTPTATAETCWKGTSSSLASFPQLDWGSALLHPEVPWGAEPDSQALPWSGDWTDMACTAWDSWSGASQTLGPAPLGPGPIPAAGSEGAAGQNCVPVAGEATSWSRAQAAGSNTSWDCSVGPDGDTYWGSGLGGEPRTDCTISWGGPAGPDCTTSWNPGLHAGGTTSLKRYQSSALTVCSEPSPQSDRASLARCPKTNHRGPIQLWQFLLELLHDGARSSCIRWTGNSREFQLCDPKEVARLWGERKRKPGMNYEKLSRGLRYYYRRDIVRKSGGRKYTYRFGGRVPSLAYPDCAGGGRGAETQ
# Method in brief: as §1
# ELF3 = target: T11, ELF3 (Homo sapiens, UniProt P78545 1-371); settings: protein: recombinant; tags: N-terminal GST; dsDNA, one strand shown
# T11 sequence: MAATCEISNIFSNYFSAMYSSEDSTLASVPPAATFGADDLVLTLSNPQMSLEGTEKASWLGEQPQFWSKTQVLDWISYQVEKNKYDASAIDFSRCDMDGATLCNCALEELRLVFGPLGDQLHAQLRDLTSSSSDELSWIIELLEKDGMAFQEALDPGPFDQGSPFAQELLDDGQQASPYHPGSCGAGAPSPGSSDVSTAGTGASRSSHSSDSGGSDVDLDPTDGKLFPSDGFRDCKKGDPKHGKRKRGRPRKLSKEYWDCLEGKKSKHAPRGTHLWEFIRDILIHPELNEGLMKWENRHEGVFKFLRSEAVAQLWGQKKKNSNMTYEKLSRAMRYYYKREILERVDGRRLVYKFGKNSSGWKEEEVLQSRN
# Method in brief: as §1
# CRX = CRX (Homo sapiens, UniProt O43186 1-299); settings: protein: recombinant; tags: N-terminal GST; dsDNA, one strand shown
# Chain of CRX (O43186 whole entry): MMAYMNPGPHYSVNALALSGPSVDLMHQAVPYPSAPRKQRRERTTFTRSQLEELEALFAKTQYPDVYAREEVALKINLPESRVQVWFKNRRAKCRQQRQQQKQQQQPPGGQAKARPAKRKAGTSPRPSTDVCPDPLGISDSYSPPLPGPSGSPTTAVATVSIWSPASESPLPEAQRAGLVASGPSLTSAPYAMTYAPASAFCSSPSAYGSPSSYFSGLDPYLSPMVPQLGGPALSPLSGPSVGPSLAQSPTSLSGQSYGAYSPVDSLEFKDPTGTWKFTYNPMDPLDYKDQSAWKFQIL
# Method in brief: as §1
# ETV1 = ETV1 (Homo sapiens, UniProt P50549 1-477); settings: protein: recombinant; tags: N-terminal GST; dsDNA, one strand shown
# Chain of ETV1 (P50549 whole entry): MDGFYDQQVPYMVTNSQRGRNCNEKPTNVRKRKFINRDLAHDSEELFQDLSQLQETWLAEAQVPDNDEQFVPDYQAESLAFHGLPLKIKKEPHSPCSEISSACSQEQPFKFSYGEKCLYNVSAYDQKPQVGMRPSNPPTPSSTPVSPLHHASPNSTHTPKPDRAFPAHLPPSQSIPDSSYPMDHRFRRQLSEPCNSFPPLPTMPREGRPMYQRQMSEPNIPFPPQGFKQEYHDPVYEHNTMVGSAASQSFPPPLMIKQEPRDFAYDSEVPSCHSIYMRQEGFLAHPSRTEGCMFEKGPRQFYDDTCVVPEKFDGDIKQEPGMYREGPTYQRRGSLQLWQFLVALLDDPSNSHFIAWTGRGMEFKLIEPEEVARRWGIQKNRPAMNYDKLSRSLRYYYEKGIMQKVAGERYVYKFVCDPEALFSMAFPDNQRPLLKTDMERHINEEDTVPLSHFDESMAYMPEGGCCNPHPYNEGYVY
# Method in brief: as §1
sequence,measurement,setting,value
TTGTAA,binding signal,FLI1,"1.32 fold enrichment (6-mer frequency, TF over GST control)"
same,binding signal,ELK1,"1.3 fold enrichment (6-mer frequency, TF over GST control)"
same,binding signal,GABPA,"1.24 fold enrichment (6-mer frequency, TF over GST control)"
same,binding signal,ERG,"1.27 fold enrichment (6-mer frequency, TF over GST control)"
same,binding signal,ELF1,"1.34 fold enrichment (6-mer frequency, TF over GST control)"
same,binding signal,EHF,"1.34 fold enrichment (6-mer frequency, TF over GST control)"
same,binding signal,SPI1,"1.3 fold enrichment (6-mer frequency, TF over GST control)"
same,binding signal,SPIB,"1.22 fold enrichment (6-mer frequency, TF over GST control)"
same,binding signal,ELK3,"1.08 fold enrichment (6-mer frequency, TF over GST control)"
same,binding signal,FEV,"1.2 fold enrichment (6-mer frequency, TF over GST control)"
same,binding signal,ETV5,"1.35 fold enrichment (6-mer frequency, TF over GST control)"
same,binding signal,HSF1,"1.4 fold enrichment (6-mer frequency, TF over GST control)"
same,binding signal,SPIC,"1.31 fold enrichment (6-mer frequency, TF over GST control)"
same,binding signal,ELF4,"1.24 fold enrichment (6-mer frequency, TF over GST control)"
same,binding signal,ELK4,"1.36 fold enrichment (6-mer frequency, TF over GST control)"
same,binding signal,ETV2,"1.36 fold enrichment (6-mer frequency, TF over GST control)"
same,binding signal,ELF3,"1.44 fold enrichment (6-mer frequency, TF over GST control)"
same,binding signal,CRX,"1.62 fold enrichment (6-mer frequency, TF over GST control)"
same,binding signal,ETV1,"1.31 fold enrichment (6-mer frequency, TF over GST control)"
